In the library only some 19% were active in any assay of this set; here they are far more common.
TDP1 cell CPT – growth inhibition of DT40 Tdp1-/-;hTDP1 cells with camptothecin (screen for TDP1 inhibitors); Potency, µM (top dose mostly 46.2 µM), without a hit: top-dose activity change, negative = growth inhibition, hits mostly inhibitors; actives 12% (n = 420,000); chicken DT40 Tdp1-/-;hTDP1 cells + 20 nM CPT, ATP luminescence, 48 h; further: potency means the concentration at half of the fitted maximal effect; on the % scale 0 is the no-effect control and ±100 the full control effect; nearly all actives have a fitted effect of over 55% in size
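Cell growth measured by CellTiter-Glo luminescence after a minimum 48 h, 37 C compound exposure with 20 nM CPT in Tdp1-knockout DT40 cells stably expressing hTDP1, seeded 400/well; qHTS titration format.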
Chronic BCR inh – inhibitors of chronic active B-cell receptor signaling; ABC-DLBCL IkBa-CBG/CBR reporter, luminescence ratio, 4 h; Potency, µM (series often up to 46.1 µM), for inactives: top-dose activity change, negative = inhibition, most hits filed as inhibitors; actives 0.05% (n = 340,000); AID 493014; active means well fitted inhibition curve with a large enough effect in the signal ratio, with a control signal flat, not every such curve was filed as active; inconclusive means small, poorly fitted or top-dose-only effect, or effect the other way, or a change in a side signal; the % refers to the signal ratio;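 further: potency means the concentration at half of the fitted maximal effect; plate controls were basal doxycycline-induced cells for no effect and cells given 10 µM MG132 for full effect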
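Compounds up to 46 uM were incubated four hours with TMD8 cells whose green CBG68 luciferase is fused to IkappaBalpha; red CBR luminescence normalised the signal, and concentration-effect curves were fitted to fusion, red and ratio data.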
TDP1 cell noCPT – qHTS for Inhibitors of human tyrosyl-DNA phosphodiesterase 1 (TDP1): qHTS in cells in absence of CPT; DT40 Tdp1-/- hTDP1 cells, no CPT, ATP luminescence, 48 h; Potency, µM (highest dose often 46.2 µM), for inactives: at the top dose activity change, negative = growth inhibition, actives largely listed as inhibitors; actives 15% (n = 420,000); AID 686978, 2013; further: potency means the concentration at half of the fitted maximal effect; on the % scale 0 is the no-effect control and ±100 the full control effect; nearly all actives have a fitted effect of over 55% in size
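Camptothecin absent (DMSO only). Human TDP1-complemented DT40 knockout cells, 400 cells/well, 37 °C for minimum 48 hr; ATP measured via CellTiter-Glo, 30 min dark incubation, luminescence.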
MCF10A rereplic – inducers of DNA re-replication in MCF 10A breast cells; MCF 10A DNA re-replication, Hoechst nuclear intensity, 48 h; Potency, µM (highest dose often 46.1 µM), without a hit: at the highest dose activity, positive = re-replication, most hits filed as activators; actives 2.9% (n = 350,000); AID 624296; further: potency means the concentration at half of the fitted maximal effect; % of control where 0% means no effect; nearly all actives have a fitted effect of over 50% in size
SW480 rereplic – inducers of DNA re-replication in SW480 colon cancer cells; SW480 DNA re-replication, Hoechst DNA content imaging, 48 h; Potency, µM (series often up to 46.1 µM), inactives show at the highest dose re-replication activation, usual class: activators; actives 1.8% (n = 340,000); AID 624297; further: potency means the concentration at half of the fitted maximal effect; % of control where 0% means no effect; nearly all actives have a fitted effect of over 55% in size
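Quantitative HTS format with DMSO vehicle controls; 48 hr drug incubation at 37 C, then 40 min Hoechst staining and scanning imager measurement at 405 nm excitation.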
IL-1B inflam inh – blocks inflammasome-driven IL-1 beta release | actives 4.7% (n = 360,000) | activity change, % at 57.5 µM | AID 743279 | THP-1 LPS/ATP IL-1B secretion, AlphaLISA, 16 h; active compounds read low; in the data active means activity change below about -50%; inconclusive means mostly about -30% to -49%; further: on the % scale 0 is the no-effect control and ±100 the full control effect
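THP-1 cells pretreated 1 hr with compounds (up to 57.5 uM final), then stimulated with LPS (250 ng/mL final) plus ATP (1.25 mM final); secreted IL-1B measured by AlphaLISA after 16 hr, decreased signal indicating inhibition.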
Active calls of the source: *; ? = inconclusive; / = not tested or not shown; ! = a repeat was not active; [ ] = another dose, or the depositor's remark. Unless noted, the call rests on the fitted dose curve; in most records, active means well fitted curve in the direction sought with a large enough effect; inconclusive means small, poorly fitted or top-dose-only effect, or another doubt; inactive means no such curve, though single readings can be large; an effect the other way counts as inactive or inconclusive.

SMILES	TDP1 cell CPT	Chronic BCR inh	TDP1 cell noCPT	MCF10A rereplic	SW480 rereplic	IL-1B inflam inh
O=C(Nc1ccc(F)cc1C(F)(F)F)C1CCN(c2ncccn2)CC1	-14%	/	-3%	/	/	/
COC(=O)CNC(=O)CSc1nc2c(sc(=S)n2-c2ccccc2)c(=O)[nH]1	3%	-2%	-3%	-14%	?	43
Cc1ccc(NC(=O)c2cccc(S(=O)(=O)N3CCN(c4ccccc4)CC3)c2)nc1	21µM*	11%	21µM*	10%	-113%	-29
CC1CCCN(S(=O)(=O)c2ccc(NC(=O)CN3C(=O)NC(C)(c4ccccc4)C3=O)cc2)C1 (centres undefined)	-28%	9%	?	0%	-3%	-52*
COc1ccc(CNC(=O)c2nn(-c3ccccc3)cc2OC)cc1	2%	0%	?	2%	-2%	?
CC(C)c1ccc(C(=O)N2CCCCC2c2cc(C(=O)NCc3cccnc3)no2)cc1 (centres undefined)	?	/	?	/	/	4
Cc1cc(CNC[C@H]2O[C@@H](n3cnc4c(N)ncnc43)[C@H](O)[C@@H]2O)no1	-28%	/	-26%	/	/	18
CCCCn1c(N)c(N(CCC(C)C)C(=O)c2ccc(C)c(S(=O)(=O)N3CCOCC3)c2)c(=O)[nH]c1=O	0%	-4%	1%	-4%	3%	-3
COC(=O)c1cccc2c(C(=O)O)cc(-c3ccccc3)nc12	1%	/	-19%	0%	0%	12
CCc1ccc(CN2CCC(C(=O)Nc3ccc(Oc4ccccc4)nc3)CC2)o1	16µM*	?	23µM*	?	-6%	-28
CCc1cc2cc(C)cc(C)c2nc1SCC(=O)N1CCCC1	29µM*	3%	?	-4%	-6%	3
Cc1ccccc1-c1cc(C(=O)NCc2ccco2)n(CC2CC(c3cccnc3)=NO2)n1 (centres undefined)	18µM*	-8%	21µM*	?	4%[9.22 µM]	-4
COC(=O)c1ccc(CSc2nnc(NC(=O)C3CC(=O)N(c4ccc5c(c4)OCCO5)C3)s2)cc1 (centres undefined)	23µM*	3%	21µM*	0%	-5%	-14
Cc1cccc(S(=O)(=O)Nc2ccc(-n3c(C)nc4ccccc4c3=O)cc2)c1	?	3%	23µM*	8%	-4%	-14
O=c1cc(N2CCCCC2)c(-c2ccccc2)nn1Cc1c(Cl)cccc1Cl	?	?	16µM*	21µM*	19%	-67*
CCCN(CCC)S(=O)(=O)c1ccc2c(c1)N(CC(=O)NC(C)c1ccccc1)C(=O)CS2 (centres undefined)	?	6%	23µM*	/	/	/
CCOC(=O)/C(N=Nc1c(C)n(C)n(-c2ccccc2)c1=O)=C(/O)c1ccccc1	2%	-10%	-4%	-5%	2%	-10
N#Cc1ccccc1OCC(=O)Nc1ccccc1C(=O)NC1CC1	6%	-15%	-24%	-9%	7%	-1
COc1ncc2nc(-c3ccc(Cl)cc3)c(=O)n(CCC#N)c2n1	22%	/	2%	/	/	/
O=C(Nc1ccc(N2CCN(C(=O)c3ccccc3)CC2)cc1)c1cc2ccccc2o1	6.5µM*	10%	5.2µM*	10%	-5%	-97*
COc1cc(NC(=O)c2ccc(Br)o2)ccc1NC(=O)C(C)C	-8%	1%	-17%	-3%	-3%	?
CSc1cccc(NC(=O)N2CCc3ccc(NC(=O)c4ccccn4)cc3C2)c1	?	?	13µM*	22%	?	-9
COc1ccc(S(=O)(=O)N2CCCCC2)cc1NC(=O)CCC(=O)N1CCC(c2ccccc2)=N1	7%	/	2%	6%	-5%	-23
Cc1nn(-c2nnc(NC3CCCCC3)nn2)c(C)c1Br	-8%	?	-4%	0%	2%	-75*
O=C(CSc1c2c(nc3cc(Cl)ccc13)CCCC2)NCc1ccccc1Cl	18µM*	/	15µM*	/	/	/
Nc1ccc(N=Nc2ccc(O)cc2)c(N)n1	21µM*	/	15µM*	20%	?	-5
COc1cc(Cl)c(NC(=O)c2cc3ccccn3n2)c(OC)c1	16µM*	/	21µM*	/	/	/
COc1ccc(N2CCN(Cc3nc4c(c(=O)[nH]c(=O)n4C)n3CC(C)C)CC2)cc1	-5%	/	-7%	/	/	/

High-throughput results (PubChem BioAssay)
